Experimental data taken from PubChem BioAssay (Tox21).
Inconclusive results are not listed. The source made the active and inactive calls. Unless noted, calls follow the shape of the dose curve; as a rule, active = well fitted curve in the direction sought with a large enough effect in the repeat runs; inconclusive = weak or mixed curves; inactive = no such curve, though single readings can be large; an effect the other way counts as inactive or inconclusive.

Key:
[1] = qHTS RealTime-Glo MT Cell Viability Assay in HEK293 cells - 24 hour (AID 1224886); also: nearly all actives have a fitted effect of over 50% in size; also: potency is read from the fitted curve at half-maximal effect; as to activity change, negative = cytotoxicity: top concentration of the series differs between compounds
Method in brief: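 Nonlytic real-time viability readout: viable cells convert prosubstrate to NanoLuc substrate, giving luminescence proportional to live cell number. HEK293, 600 cells/well, compound added after 5 h, continuous culture at 37 C.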

[2] = qHTS RealTime-Glo MT Cell Viability Assay in HEK293 cells - 8 hour (AID 1224887); also: nearly all actives have a fitted effect of over 50% in size; also: potency is read from the fitted curve at half-maximal effect; as to activity change, negative = cytotoxicity: top concentration of the series differs between compounds
Method in brief: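 600 cells/well were plated with the nonlytic NanoLuc/prosubstrate reagent, pre-incubated 5 h, then given 23 nL of compound in DMSO. Incubation at 37 C for 40 h, with luminescence from viable-cell-reduced substrate read repeatedly from 0 h.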

[3] = A CellTox Green Cytotoxicity Assay to monitor cytotoxicity in HEK293 cells - 16 hour (AID 1224888); also: nearly all actives have a fitted effect of over 35% in size
Method in brief: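 HEK293 cells, 600/well, were preincubated 5 hours and then exposed to compounds at 37 C for up to 40 hours. A cell-impermeant cyanine dye staining dead-cell DNA was read by fluorescence at 0, 8, 16, 24, 32 and 40 h time points.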

[4] = A CellTox Green Cytotoxicity Assay to monitor cytotoxicity in HepG2 cells - 8 hour (AID 1224890); also: nearly all actives have a fitted effect of over 45% in size
Method in brief: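 HepG2 cells, 600/well, preincubated 5 h with CellTox Green dye, then exposed to Tox21 compounds in DMSO at 37 C for up to 40 h. Dead-cell DNA fluorescence read at the indicated time point.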

[5] = qHTS assay to identify small molecule antagonists of the estrogen receptor alpha (ER-alpha) signaling pathway using the BG1 cell line in the presence of 0.1 nM 17-beta-estradiol - cell viability counter screen (AID 1259241); also: nearly all actives have a fitted effect of over 40% in size
Method in brief: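 In this screen, hormone-deprived VM7Luc4E2 cells were seeded at 4,000 per well, dosed with compound and 0.1 nM estradiol final, and incubated 22 hr at 37C and 5% CO2; fluorogenic live-cell protease signal reported viability.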

[6] = qHTS assay to identify small molecule antagonists of the androgen receptor (AR) signaling pathway using the MDA cell line in the presence of 0.5 nM R1881 - cell viability counter screen (AID 1259242); also: nearly all actives have a fitted effect of over 45% in size
Method in brief: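 MDA-kb2 cells (MMTV-luciferase, AR/GR responsive) were treated with compounds plus 0.5 nM R1881 (final) for 16 hr at 37C, 0% CO2. Viability was then read in the same wells as live-cell protease fluorescence (CellTiter-Fluor, 30 min).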

[7] = target: Estrogen receptor (Homo sapiens) (UniProt P03372); assay: qHTS assay to identify small molecule antagonists of the estrogen receptor alpha (ER-alpha) signaling pathway using the BG1 cell line in the presence of 0.1 nM 17-beta-estradiol (AID 1259244); also: nearly all actives have a fitted effect of over 50% in size
Sequence of Estrogen receptor (Homo sapiens) (P03372 whole entry, looked up): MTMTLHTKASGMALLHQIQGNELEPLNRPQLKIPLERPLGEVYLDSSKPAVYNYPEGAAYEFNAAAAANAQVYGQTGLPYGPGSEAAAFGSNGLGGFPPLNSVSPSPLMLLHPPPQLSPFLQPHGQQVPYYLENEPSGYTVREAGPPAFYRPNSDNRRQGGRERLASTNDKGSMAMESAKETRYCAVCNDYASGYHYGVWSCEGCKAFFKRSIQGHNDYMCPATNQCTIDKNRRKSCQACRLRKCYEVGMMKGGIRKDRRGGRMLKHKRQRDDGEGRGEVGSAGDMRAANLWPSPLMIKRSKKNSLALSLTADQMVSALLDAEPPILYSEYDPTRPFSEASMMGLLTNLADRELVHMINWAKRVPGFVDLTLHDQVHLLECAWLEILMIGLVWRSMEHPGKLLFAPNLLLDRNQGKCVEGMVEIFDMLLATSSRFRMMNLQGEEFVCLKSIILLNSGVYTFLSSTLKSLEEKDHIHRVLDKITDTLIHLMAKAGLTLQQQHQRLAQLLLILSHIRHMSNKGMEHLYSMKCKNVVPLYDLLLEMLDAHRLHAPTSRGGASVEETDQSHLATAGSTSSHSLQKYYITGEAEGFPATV
Method in brief: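 VM7Luc4E2 cells (endogenous full-length ER-alpha, 4×ERE-luciferase), kept 5 days in phenol red-free, charcoal-stripped FBS medium; 4,000 cells/well. Compounds added with 0.1 nM (final) 17beta-estradiol, 22 hr at 37C; luminescence read with ONE-Glo after 30 min.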

[8] = qHTS assay to identify small molecule HDAC inhibitors - cell viability counter screen (AID 1259365); also: series mostly up to about 92 µM; nearly all actives have a fitted effect of over 50% in size
Method in brief: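 Measured quantity is CellTiter-Glo luminescence from wild-type HCT-116 cells after compound incubation of 2hr at 37C, 5% CO2; reagent developed 30min at room temperature.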

[9] = qHTS assay to identify small molecule agonists of the sonic hedgehog signaling (Shh) pathway - cell viability counter screen (AID 1259366); also: nearly all actives have a fitted effect of over 50% in size
Method in brief: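 In quantitative high-throughput format, 3T3 Gli1-Luc cells were exposed to compounds for 24hr and multiplexed for viability using CellTiter-Fluor, incubated 1hr at 37C before the fluorescence read.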

[10] = qHTS assay to identify small molecule antagonists of the sonic hedgehog signaling (Shh) pathway - cell viability counter screen (AID 1259367); also: nearly all actives have a fitted effect of over 55% in size
Method in brief: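 Cells: 3T3 Gli1-Luc, 2,000/well, 4 hr pre-incubation. Compounds in DMSO, then conditioned medium. Incubation 24 hr, 37C, 5% CO2. CellTiter-Fluor at 23 hr, 1 hr, fluorescence.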

[11] = qHTS assay to identify small molecule agonists of the sonic hedgehog signaling (Shh) pathway (AID 1259368; calls by dose curve;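 also: NIH/3T3-derived 3T3Gli1-Luc cells carrying a stable Gli1-driven firefly luciferase reporter; series mostly up to about 92 µM; nearly all actives have a fitted effect of over 15% in size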)
Method in brief: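 NIH/3T3-derived 3T3Gli1-Luc cells with stably integrated Gli1-driven firefly luciferase, 2,000 cells/well, compounds added after 4 hr. Incubated 24 hr at 37C, 5% CO2; luminescence read after 30 min with luciferase reagent at room temperature.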

[12] = qHTS assay to identify small molecule antagonists of the sonic hedgehog signaling (Shh) pathway (AID 1259369; calls by dose curve; also: nearly all actives have a fitted effect of over 45% in size; also: potency is read from the fitted curve at half-maximal effect)
Method in brief: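 NIH/3T3-derived Gli1-Luc reporter cells plated 4 h, dosed with compound, then stimulated with conditioned medium for 24 h at 37 C. Firefly luciferase luminescence read after 30 min with detection reagent at room temperature.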

[13] = target: Estrogen receptor beta (Homo sapiens) (UniProt Q92731); assay: qHTS assay to identify small molecule agonists of the estrogen receptor beta (ER-beta) signaling pathway (AID 1259377; active = well fitted activation curve with a large enough effect in the signal ratio in the repeat runs, not every such curve was filed as active; the % refers to the signal ratio)
Sequence of Estrogen receptor beta (Homo sapiens) (Q92731 whole entry, looked up): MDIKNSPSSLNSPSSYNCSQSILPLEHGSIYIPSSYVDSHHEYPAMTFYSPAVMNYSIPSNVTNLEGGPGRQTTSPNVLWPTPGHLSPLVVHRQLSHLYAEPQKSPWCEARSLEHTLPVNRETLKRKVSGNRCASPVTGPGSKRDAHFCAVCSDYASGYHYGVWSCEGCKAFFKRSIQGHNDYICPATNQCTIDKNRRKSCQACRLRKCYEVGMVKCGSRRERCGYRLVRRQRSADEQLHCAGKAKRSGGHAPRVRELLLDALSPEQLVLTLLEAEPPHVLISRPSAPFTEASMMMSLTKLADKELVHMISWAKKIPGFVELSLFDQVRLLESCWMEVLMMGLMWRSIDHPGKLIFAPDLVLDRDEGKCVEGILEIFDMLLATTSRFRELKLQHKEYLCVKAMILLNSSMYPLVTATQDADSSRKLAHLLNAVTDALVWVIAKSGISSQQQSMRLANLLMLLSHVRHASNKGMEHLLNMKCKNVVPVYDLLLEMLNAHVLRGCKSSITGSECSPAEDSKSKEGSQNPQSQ
Method in brief: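 Reporter cells (HEK293T, ER-beta-UAS-bla) receive compounds or DMSO after a 6 hr pre-incubation. They then incubate 16 hr at 37C/5% CO2, and fluorescence from LiveBLAzer B/G substrate is measured after 2 hours at room temperature.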

[14] = target: Estrogen receptor beta (Homo sapiens) (UniProt Q92731); assay: qHTS assay to identify small molecule antagonists of the estrogen receptor beta (ER-beta) signaling pathway (AID 1259378; active = well fitted inhibition curve with a large enough effect in the signal ratio in the repeat runs, not every such curve was filed as active; the % refers to the signal ratio)
Method in brief: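 Antagonist mode: compounds added to beta-lactamase reporter HEK293T ER-beta-UAS cells stimulated with E2 (1nM final), 16 hr at 37C. LiveBLAzer B/G FRET substrate, 2 hours room temperature, fluorescence read-out.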

[15] = qHTS assay to identify small molecule agonists of the androgen receptor (AR) signaling pathway in the presence of an antagonist - cell viability counter screen (AID 1259379);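 also: MDA-kb2 human breast cancer cells carrying an MMTV luciferase reporter; series mostly up to about 92 µM; nearly all actives have a fitted effect of over 25% in size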
Method in brief: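 MDA-kb2 cells (MMTV-luciferase, AR/GR), 3,000/well, 5 h attachment, then 3.0 µM nilutamide (final) and compounds at 15 concentrations. Viability by CellTiter-Fluor fluorescence after 16 h at 37 °C, 0% CO2, in the reporter wells.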

[16] = qHTS assay to identify small molecule agonists of the estrogen receptor beta (ER-beta) signaling pathway - cell viability counter screen (AID 1259380); also: nearly all actives have a fitted effect of over 30% in size
Method in brief: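 ER-beta-UAS-bla HEK293T cells in medium with 2% charcoal-stripped FBS, pre-incubated 6 hr, then treated 16 hr at 37C. Cytotoxicity read in the same wells by CellTiter-Glo luminescence after 30 min at room temperature.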

[17] = qHTS assay to identify small molecule HDAC inhibitors (AID 1259364); also: top concentration of the series differs between compounds; nearly all actives have a fitted effect of over 45% in size
Method in brief: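 Wild-type HCT-116 cells, plated overnight at 37 C, exposed to compounds 2 hr at 37 C; luminogenic HDAC-Glo substrate then added 30 min at room temperature. Luminescence reports relative endogenous class I/II HDAC activity.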

[18] = target: Androgen receptor (Homo sapiens) (UniProt P10275); assay: qHTS assay to identify small molecule antagonists of the androgen receptor (AR) signaling pathway using the MDA cell line in the presence of 0.5 nM R1881 (AID 1259243); also: nearly all actives have a fitted effect of over 50% in size
Sequence of Androgen receptor (Homo sapiens) (P10275 whole entry, looked up): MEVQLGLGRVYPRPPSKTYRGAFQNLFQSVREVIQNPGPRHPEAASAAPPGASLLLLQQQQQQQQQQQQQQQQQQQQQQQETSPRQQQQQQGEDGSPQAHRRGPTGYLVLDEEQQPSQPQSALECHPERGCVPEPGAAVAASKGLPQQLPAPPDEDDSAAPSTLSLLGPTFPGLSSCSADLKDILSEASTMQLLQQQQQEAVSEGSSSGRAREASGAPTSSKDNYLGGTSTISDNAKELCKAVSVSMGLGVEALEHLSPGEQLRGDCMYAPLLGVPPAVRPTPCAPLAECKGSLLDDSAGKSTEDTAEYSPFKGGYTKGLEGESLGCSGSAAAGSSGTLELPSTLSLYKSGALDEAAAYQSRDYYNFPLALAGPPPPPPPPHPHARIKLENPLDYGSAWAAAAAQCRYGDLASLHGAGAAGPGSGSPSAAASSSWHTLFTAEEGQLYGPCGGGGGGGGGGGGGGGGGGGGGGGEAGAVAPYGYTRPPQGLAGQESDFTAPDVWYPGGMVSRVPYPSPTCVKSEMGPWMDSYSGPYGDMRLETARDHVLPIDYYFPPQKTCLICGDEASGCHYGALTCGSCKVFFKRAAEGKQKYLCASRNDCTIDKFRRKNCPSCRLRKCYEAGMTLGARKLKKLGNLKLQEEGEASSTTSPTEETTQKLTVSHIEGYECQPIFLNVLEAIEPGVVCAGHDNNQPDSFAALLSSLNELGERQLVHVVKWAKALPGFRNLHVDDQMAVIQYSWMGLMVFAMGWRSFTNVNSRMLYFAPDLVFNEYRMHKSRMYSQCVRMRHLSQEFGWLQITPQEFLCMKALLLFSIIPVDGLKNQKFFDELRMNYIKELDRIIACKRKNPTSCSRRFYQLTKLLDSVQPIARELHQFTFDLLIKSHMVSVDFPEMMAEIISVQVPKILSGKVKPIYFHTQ
Method in brief: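 MDA-kb2 cells (MMTV-luciferase, responsive to AR and GR) at 3,000/well, rested 5 h at 37C, 0% CO2, then given compounds plus 0.5 nM R1881 (final) for 16 hr. Luciferase read with ONE-Glo after 30 min at room temperature.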

[19] = qHTS assay to identify small molecule phospholipidosis (PLD) inducers (AID 1259344; active = well fitted curve in the direction sought with a large enough effect; an effect the other way counts as inactive or inconclusive)
Method in brief: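 Phospholipidosis is scored by imaging LipidTOX-stained pits in HepG2 cells exposed to compound for 24 h at 37 C; pit counts and integrated intensities per well and per cell serve as outputs.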

[20] = qHTS RealTime-Glo MT Cell Viability Assay in HepG2 cells - 0 hour (AID 1224889); also: nearly all actives have a fitted effect of over 50% in size
Method in brief: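 Luminescence read-out: viable HepG2 cells reduce a prosubstrate to a NanoLuc substrate, giving a signal proportional to live cell number. Reads taken at 0, 8, 16, 24, 32 and 40 h of compound exposure at 37 C.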
% is scaled to controls: 0 for no effect and ±100 for the full control effect.

CC(CO)(CO)CO
inactive: Potency [1] | Potency [2] | Potency [3] | Potency [4] | outcome [5] | outcome [6] | outcome [7] | outcome [8] | outcome [9] | outcome [10] | outcome [11] | Potency [12] | Potency [13] | Potency [14] | outcome [15] | outcome [16]

CCCCCCCCCCCCCCCCCC#N
inactive: Potency [1] | Potency [2] | Potency [3] | Potency [4] | outcome [5] | outcome [7] | Potency [17] | outcome [8] | outcome [9] | outcome [10] | Potency [12] | Potency [13] | Potency [14] | outcome [15] | outcome [16]

O=C1c2ccccc2C(=O)c2cc(Cl)ccc21
inactive: activity change, negative = cytotoxicity [1] 2.92% [at 6.97 µM] | activity change, negative = cytotoxicity [2] 6.4% [at 6.97 µM] | activity change [3] -0.237% [at 6.97 µM, stronger effect = higher value] | cytotoxicity increase [4] -0.731% [at 6.97 µM] | activity change, negative = cytotoxicity [5] 1.79% [at 8.39 µM] | viability change, negative = cytotoxic [6] 2.58% [at 8.39 µM] | activity change, negative = inhibition [7] 6.71% [at 8.39 µM] | activity change, negative = inhibition [17] -13.5% [at 8.39 µM] | activity change, negative = cytotoxicity [8] 6.08% [at 8.39 µM] | viability change, negative = cytotoxic [9] 3.28% [at 8.39 µM] | viability change, negative = cytotoxic [10] 1.09% [at 8.39 µM] | activity change, negative = inhibition [12] 20.2% [at 8.39 µM] | activation [13] 7.82% [at 8.39 µM] | activity change, negative = cytotoxicity [15] 0.449% [at 8.39 µM] | activity change, negative = cytotoxicity [16] 1.14% [at 8.39 µM]

C=C(C)c1cccc(C(C)(C)N=C=O)c1
inactive: Potency [1] | Potency [2] | Potency [3] | Potency [4] | outcome [5] | outcome [6] | outcome [7] | outcome [8] | outcome [9] | outcome [10] | outcome [11] | Potency [12] | Potency [13] | Potency [14] | outcome [15] | outcome [16]

O=C(NCN1CCOCC1)c1cnccn1
inactive: Potency [1] | Potency [2] | Potency [3] | Potency [4] | outcome [6] | Potency [18] | outcome [7] | outcome [19] | Potency [17] | outcome [8] | outcome [9] | outcome [10] | outcome [11] | Potency [12] | outcome [15] | outcome [16]

Cc1ccc(N)cc1S(=O)(=O)O
inactive: Potency [1] | Potency [2] | Potency [20] | Potency [4] | outcome [5] | outcome [7] | Potency [17] | outcome [8] | outcome [9] | outcome [10] | outcome [11] | Potency [12] | Potency [13] | Potency [14] | outcome [15] | outcome [16]

CC1CC(=O)CC(C)(C)C1 (stereo unspecified)
inactive: Potency [1] | Potency [2] | Potency [3] | Potency [4] | outcome [5] | outcome [6] | outcome [7] | Potency [17] | outcome [8] | outcome [10] | outcome [11] | Potency [12] | outcome [15]

COc1c2occc2c(OC)c2c(=O)cc(C)oc12
inactive: Potency [3] | Potency [4] | outcome [6] | outcome [19] | Potency [17] | outcome [8] | outcome [9] | outcome [10] | outcome [11] | outcome [15] | outcome [16]
active: Potency [1] 8.49 µM | Potency [2] 9.52 µM | Potency [12] 11.9 µM
